In the library only some 2.8% were active in any assay of this set; here they are far more common.
IP6K1 inhibitor = IP6K1 kinase inhibition. 140,000 compounds, 0.81% hits. activity change, % (series mostly up to about 58 µM). IP6K1 kinase, ADP-Glo luminescence, 2 h; stronger effect = lower value. AID 1645851; in the data active means activity change below about -25%; further: on the % scale 0 is the no-effect control and ±100 the full control effect
Target sequence (Q92551 whole entry, looked up): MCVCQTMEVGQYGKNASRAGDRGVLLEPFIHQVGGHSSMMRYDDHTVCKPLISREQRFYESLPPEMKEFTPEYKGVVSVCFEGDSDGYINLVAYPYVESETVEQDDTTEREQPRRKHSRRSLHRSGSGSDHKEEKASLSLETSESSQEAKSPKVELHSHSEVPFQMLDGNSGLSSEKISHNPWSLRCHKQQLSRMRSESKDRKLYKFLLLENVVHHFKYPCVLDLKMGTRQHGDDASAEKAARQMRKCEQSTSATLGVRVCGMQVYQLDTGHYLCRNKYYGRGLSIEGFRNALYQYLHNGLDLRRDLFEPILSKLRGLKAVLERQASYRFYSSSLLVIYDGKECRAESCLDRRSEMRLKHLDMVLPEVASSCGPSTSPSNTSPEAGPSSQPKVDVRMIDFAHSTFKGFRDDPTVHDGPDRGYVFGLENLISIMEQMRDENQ
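ADP-Glo luminescence measures ADP made by human IP6K1 during a 2 h RT reaction with ATP/IP6 (mix at 1.3 mM/130 uM); top library doses 57.5 and 19.1 uM final.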
KDM5B inh = KDM5B demethylase inhibition; KDM5B demethylase, FDH-coupled NADH fluorescence (FDH is formaldehyde dehydrogenase); Potency, µM (top dose mostly 57.7 µM), most hits filed as inhibitors; 220,000 compounds, 2.6% hits; AID 1347165; active means well fitted inhibition curve with a large enough effect; inconclusive means small, poorly fitted or top-dose-only effect; inactive means no such curve, though single readings can be large or run the other way; further: potency means the concentration at half of the fitted maximal effect; 0% is about no effect; nearly all actives have a fitted effect of over 70% in size
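Here, H3K4me3 peptide (12.5 µM in substrate mix) is demethylated by KDM5BΔAP, 200 nM final, after 10 min compound exposure. Formaldehyde product is coupled through FDH (0.25 U/mL in mix) to NADH fluorescence; 30-min ΔRFU feeds dose-response curves.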
* hit, by the source's call; i = inactive; ? = inconclusive; · = not tested or not shown.

SMILES	IP6K1 inhibitor	KDM5B inh
COc1ccccc1-c1cc(NCC2CCOCC2)c2onc(C)c2n1	-2	i
CC(C)CNc1ccc2c(n1)C(C)(C(=O)Nc1ccn(C)n1)CN(Cc1ccccc1)C2 (centres undefined)	10	?
CCc1nnc(NC(=O)c2nc(S(=O)(=O)Cc3cccc(C)c3)ncc2Cl)s1	-4	i
O=C(C1CCN(c2nccc(Nc3ccccc3Cl)n2)CC1)N1CCC(c2ccccc2)CC1	2	·
COCCN1CCCC(c2[nH]ccc2C(=O)NCCc2nc3ccccc3[nH]2)C1 (centres undefined)	26	i
CC(C)c1nc(-c2ccc(OC3CCN(C(=O)c4ccoc4)C3)cc2)no1 (centres undefined)	4	·
COc1ccc(-c2[nH]nc3ncc(-c4ccc(F)cc4OC)nc23)c(C)c1	10	7.9µM*
Cc1cccc(CCNC(=O)c2noc(-c3ccc4c(c3)OCO4)n2)c1	0	32µM*
Brc1ccc(-c2ccnc3nc(-c4ccco4)nn23)s1	-11	28µM*
O=C(N1CCN(c2ccccn2)CC1)C1(c2ccc(Cl)cc2)CCOCC1	-9	79µM*
Cc1cn2nc(C(=O)Nc3ccc(C)c(F)c3)cc2c(N2CCSCC2)n1	10	25µM*
COc1ccc(-c2nnc(C[C@@H]3C[C@@H](C(C)C)[C@H](CN4CCN(c5ncccn5)CC4)C=C3C)o2)cc1	18	?
COc1ccc(CNC(=O)c2noc(-c3ccc4c(c3)OCO4)n2)cc1	-1	28µM*
O=C(NCCN1CCCC1)c1nnn2cc(-c3ccccc3)[nH]c(=O)c12	0	2.5µM*
COc1cccc(CN2CC[C@H]3C(=O)NCCCCCCN(Cc4ccncc4)[C@@H]3C2)c1	17	?
O=C(CCC(F)(F)F)N1CCC(Oc2cnc3c(ccn3-c3cncnc3)c2)CC1	2	i
O=C(Cn1ccn2nc3c(c2c1=O)CCCC3)NCc1cccs1	13	20µM*
COCCOc1ccc(C(=O)N[C@@H]2CN(C(=O)Nc3ccccc3C(=O)OC)CCC[C@H]2O)cc1	-10	i
COc1nc2nc(CCc3ccccc3)n(C)c2cc1Nc1ccncn1	13	i
COCCCNC(=O)CCc1cc2ccccc2[nH]c1=O	13	?
CCC(C(=O)N1CCc2cn(CCOC)c3cccc(c23)C1)c1ccccc1 (centres undefined)	-9	?
COc1ccc(OCC2CN(CCc3ccccc3)S(=O)(=O)c3cnccc3O2)cc1 (centres undefined)	-10	·
CCS(=O)(=O)N1CCC(Oc2ncccc2C(=O)N(C)C)C1 (centres undefined)	26	i
COc1cccc(-c2ccc(CN3CCCC(NC(=O)c4cccnc4)C3)cc2)c1 (centres undefined)	-5	·
Cc1ccc2c(C(=O)N3CCN(C4CCCCC4)CC3)cc(NC(=O)C3CCC3)cc2n1	7	25µM*
SMILES	IP6K1 inhibitor	KDM5B inh
Cn1ncc2c(C(=O)NCC#N)cc(-c3cccc(F)c3)nc21	20	·
O=C1NCCCCCCN(Cc2ccccc2)[C@H]2CCC[C@@H]12	9	8.9µM*
CN1CCN(C(=O)c2cccs2)CC12CCNC(=O)CC2 (centres undefined)	8	i
CCC1CN(C(=O)c2ccc3nc(-c4ccccc4)cn3c2)CCN1C(C)C (centres undefined)	5	28µM*
O=C(C1CCN(C(=O)N2CC3CC(C2)[C@H]2CCCC(=O)N2C3)CC1)N1CCN(c2ccccc2)CC1 (some centres undefined)	12	i
Cc1nc(CN2Cc3nc(-c4ccccc4F)ccc3OCC2=O)cs1	10	i
O=C1COc2ccc(Nc3cccc(F)c3)nc2CN1CCOc1ccccc1	-13	?
CCOCCNC(=O)c1cc(-c2ccc(Cl)cc2Cl)nc2c1cnn2C	-1	·
O=C1Nc2ccc(-c3cccc(C(F)(F)F)c3)cc2C(=O)N2C[C@H](O)C[C@@H]12	-10	?
Cc1nn(C)c2nc(-c3ccccn3)nc(NCC(c3ccco3)N(C)C)c12 (centres undefined)	16	?
CCCN(C)C(=O)CC1COc2ccc(C(=O)NCCOC)cc2N1C (centres undefined)	27	32µM*
COc1ccc(C(=O)N(Cc2cc3ccc(C)cc3[nH]c2=O)c2ccc(C)cc2)cc1OC	·	i
COc1ccccc1-c1ccc(CN2CCC(NC(=O)c3ccccc3Cl)C2)cc1 (centres undefined)	14	·
CCN(CC)c1cc(CCC(=O)N(C)Cc2ccccc2)ccn1	18	22µM*
COc1cccc(CNC(=O)c2cc(-c3ccc([S+](C)(=O)[O-])cc3)nc3c2cnn3C)c1	7	·
CCC(C)[C@@H](NC(=O)Nc1ccc(OC)c(Cl)c1)C(=O)OC (some centres undefined)	·	i
COCC(=O)N[C@H]1CO[C@H]2[C@@H]1OC[C@@H]2Nc1nccc(-c2ccc(OC)cc2)n1	0	35µM*
O=C(Cc1ccccc1)N1CCC2(CC1)CC(CCOCc1ccccc1)CCO2 (centres undefined)	22	·
O=C(NCCN[S+](=O)([O-])c1ccccc1)c1ccc(-c2cccc(C(F)(F)F)c2)cc1	5	·
Oc1ccccc1CN[C@H]1[C@H](O)[C@@H](N2CCN(c3ccccc3)CC2)[C@@H]2OC[C@H]1O2	6	?
O=C(Cc1cccc(F)c1)N1CCC2(CC1)CN(c1ncccn1)CC2CO (centres undefined)	23	22µM*
O=C(Nc1nn(-c2cccc(F)c2)c2cccc(N3CCOCC3)c12)C1CCC1	0	32µM*
O=C(COc1ccccc1)NCc1nnc2ccc(-c3ccc(Cl)cc3)nn12	-2	?
Fc1ccccc1-c1cc2c(ccn2Cc2ccncc2)c(N2CCOCC2)n1	9	28µM*
